The record followed here is PubChem BioAssay (NCATS).

A short description of test [1]: Confirmation and Secondary Assay for Modulators of Hemoglobin Beta Chain Splicing at IVS2 654 locus (AID 910).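 Further: HeLa cells stably carrying EGFP split by mutant beta-globin IVS2-654 intron; % of control where 0% means no effect.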 The gist of the method: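 HeLa cells stably expressing EGFP interrupted by β-globin IVS2-654 intron, seeded overnight in Opti-MEM/2% FCS, then treated 2 days at 37 °C. Restored splicing read as total peak GFP intensity per well by laser scanning cytometry (488 nm excitation, 500–520 nm emission); 500 nM antisense PNA as control.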

The nature of test [2]: Confirmation and Secondary Assay for Modulators of Hemoglobin Beta Chain Splicing at IVS2 705 locus (AID 930).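 Further: HeLa cells stably expressing the EGFP-705 splicing reporter; % of control where 0% means no effect.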 The gist of the method: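 HeLa cells stably carrying EGFP interrupted by mutant beta-globin IVS2-705 intron (CMV-driven) were seeded at 500 cells/well, treated next day with compound for 2 days at 37C; corrected splicing restores EGFP, read as total peak GFP intensity per well.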

The next test has as its system CP266. The test is described as follows: qHTS profiling for inhibitors of Plasmodium falciparum proliferation (AID 504749).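 Further: 0% = DMSO vehicle and full inhibition = artemisinin control; nearly all actives have a fitted effect of over 60% in size.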 The note with it: P. falciparum in erythrocytes, SYBR Green DNA, 72 h; series mostly up to 28.7 µM. A digest of the protocol: (§1)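 Readout was DNA-dye fluorescence from lysed cultures, ex 485/em 535 nm. Parasitized red cells had grown 72 h with compound; data scaled between 0.29 uM artemisinin and DMSO wells and corrected using vehicle-only plates.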
(In general: qHTS replaces the single test concentration by a dilution series.)

The test system of the next test is CP297. The description is as above. The conditions noted are these: P. falciparum in erythrocytes, SYBR Green DNA, 72 h; series mostly up to 28.7 µM. The gist of the method:
as §1

The subject of a further test is PC15. The test is described as above. The conditions noted are these: P. falciparum in erythrocytes, SYBR Green DNA, 72 h; series mostly up to 28.7 µM. The gist of the method: as §1
The subject of the next test is PC49. Described as above. The conditions noted are these: P. falciparum in erythrocytes, SYBR Green DNA, 72 h; series mostly up to 28.7 µM. A digest of the protocol:
as §1

The target in test [3] is Cytochrome P450 1A2 (Homo sapiens) (UniProt P05177). As to the kind of experiment: p450-cyp1a2 (AID 410; calls by dose curve;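 further: -100% = full effect of reference inhibitor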). The gist of the method:
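Human CYP1A2 (20nM) demethylated Luciferin-ME at its Km (100uM) in 100mM KPO4. After 10 min compound preincubation, NADPH regeneration ran the reaction 60 min at room temperature. Luciferin was read by luminescence, normalized to 57 uM furafylline.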

Test [4] concerns the target 3',5'-cyclic-AMP phosphodiesterase 4B (Homo sapiens) (UniProt Q07343). As to the kind of experiment: qHTS Assay for Inhibitors of PDE-IV (AID 607; active means well fitted activation curve with a large enough effect in the main read-out, with a control signal flat, not every such curve was filed as active; further: % of control where 0% means no effect). A digest of the protocol: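 The readout is membrane depolarisation from a cAMP-sensing CNG channel, detected with a potential dye at ex 535/em 590. Cells were HEK293-derived (endogenous PDE-IV) at 1000 cells/well, titrated up to 22.9 uM final.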

Test [5] concerns the target DNA dC->dU-editing enzyme APOBEC-3G (Homo sapiens) (UniProt Q9HC16). The test is described as follows: qHTS for inhibitors of Vif-A3G interactions: Validation (AID 588379). Further: 0% is about no effect. The gist of the method: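 HeLa cells stably expressing Vif and A3G-eYFP, 700 cells/well, incubated overnight at 37 deg C, then exposed to compound overnight at 37 deg C. Inhibition of Vif-mediated degradation read as increased yellow fluorescence (Ex 488/Em 500-530) by laser-scanning cytometry.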

Test [6] concerns Zika virus NS2B-NS3 protease. As to the kind of experiment: Primary screen GU AMC qHTS for Zika virus inhibitors (AID 1347154).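 Further: 0% = no-inhibitor control and -100% = no-enzyme control; nearly all actives have a fitted effect of over 70% in size.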 The gist of the method:
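Unlinked Zika NS2B hydrophilic domain–NS3 protease complex at 25 nM in 10 mM Tris-HCl pH 8.0, 0.01% Tween 20, with an AMC peptide substrate. Fluorescence change (340/450 nm) over 15 min at room temperature, normalized to controls, fitted to 4-parameter Hill.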

Test [7] in a line: Primary qHTS for small molecule stabilizers of the endoplasmic reticulum resident proteome: Secreted ER Calcium Modulated Protein (SERCaMP) assay (AID 1508630). Further: on the % scale 0 is the no-effect control and ±100 the full control effect. A digest of the protocol: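 GLuc-SERCaMP-expressing SH-SY5Y cells, pretreated 16 h with compound, are challenged with thapsigargin to empty ER calcium stores; after 4 h, coelenterazine is added directly to the medium and luminescence is imaged.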

The target in test [8] is Cytochrome P450 3A4 (Homo sapiens) (UniProt P08684). As to the kind of experiment: Cytochrome P450 family 3 subfamily A member 4 (CYP3A4) small molecule antagonists: luciferase qHTS assay (AID 1645841; active means well fitted curve in the direction sought with a large enough effect in the repeat runs; an effect the other way counts as inactive or inconclusive; further: nearly all actives have a fitted effect of over 45% in size). The gist of the method: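 P450-Glo CYP3A4 enzyme with proluciferin substrate preincubated 10 min with compound at room temperature, then NADPH regeneration 1 h. Luciferin detection reagent added for 20 min; luminescence recorded. Ketoconazole positive control.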

Test [9] in a line: qHTS assay for small molecule disruptors of the mitochondrial membrane potential - 1 hr assay (AID 651754; calls by dose curve; further: on the % scale 0 is the no-effect control and ±100 the full control effect; nearly all actives have a fitted effect of over 35% in size). The gist of the method: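 HepG2 cells, attached overnight at 37C, were exposed to compound or DMSO vehicle for 1 hr at 37C, 5% CO2, then stained with Mito-MPS dye for 30 min. Red aggregate versus green monomer fluorescence reports membrane potential.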
A short description of test [10]: qHTS assay for small molecule disruptors of the mitochondrial membrane potential - 5 hr assay (AID 651755; calls by dose curve; further: on the % scale 0 is the no-effect control and ±100 the full control effect; nearly all actives have a fitted effect of over 40% in size). A digest of the protocol: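 HepG2 cells (2,000/well), attached overnight, exposed to compound 5 hr at 37C, then Mito-MPS dye 30 min. Fluorescence read for monomers (490/535 nm) and aggregates (540/590 nm).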
Test [11] addresses Mitogen-activated protein kinase 10 (Mus musculus) (UniProt Q61831). As to the kind of experiment: JNK3 AlphaScreen Assay (AID 530; active means well fitted curve in either direction with a large enough effect, not every such curve was filed as active;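 further: kinase came from lysate of stimulated human HepG2 cells; signal reports phosphorylation of biotinylated GST-cJun 1-79 at Ser73 with 10 µM ATP; on the % scale 0 is the no-effect control and ±100 the full control effect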). A digest of the protocol: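 qHTS format: compounds tested as titrations against IL-1beta/TNF-alpha-activated HepG2 lysate JNK3 with biotin-GST-cJun substrate and 10 uM ATP at room temperature. Loss of anti-phospho-cJun AlphaScreen signal indicates inhibition.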
Background: Bead proximity is the source of the signal in Alpha formats.

In test [12] the target is Estrogen receptor (Homo sapiens) (UniProt P03372). As to the kind of experiment: qHTS assay for small molecule antagonists of estrogen receptor alpha signaling (AID 588513; active means well fitted curve in the direction sought with a large enough effect in the signal ratio, with a control signal flat, not every such curve was filed as active; the % refers to the signal ratio; further: on the % scale 0 is the no-effect control and ±100 the full control effect). The gist of the method:
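ER-alpha-UAS-bla GripTite HEK 293 cells in medium with 2% charcoal/dextran-treated FBS were preincubated 4 h at 37 C, dosed with compound (1:2 titration), stimulated with 0.5nM 17-beta-estradiol for 18 h, then read by CCF4 beta-lactamase fluorescence.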

Test [13] addresses Peroxisome proliferator-activated receptor gamma (Homo sapiens) (UniProt P37231). The test is described as follows: qHTS assay for small molecule agonists of peroxisome proliferator-activated receptor gamma signaling (AID 588536; active means well fitted curve in the direction sought with a large enough effect in the signal ratio, with a control signal flat, not every such curve was filed as active; the % refers to the signal ratio;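 further: 0% = DMSO basal wells and 100% = rosiglitazone at 2 µM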). A digest of the protocol:
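Test agents, titrated, stimulated HEK293 UAS-bla cells overnight (16 h, 37 C). Substrate CCF4 was then added for two hours at room temperature before fluorescence reading.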

Test [14] addresses Glucocorticoid receptor (Homo sapiens) (UniProt P04150). As to the kind of experiment: qHTS assay for small molecule agonists of glucocorticoid receptor signaling (AID 588532; active means well fitted curve in the direction sought with a large enough effect in the signal ratio, with a control signal flat; the % refers to the signal ratio;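 further: 100% = dexamethasone at 0.1 µM and 0% = DMSO only wells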). The note with it: HeLa MMTV-bla, beta-lactamase ratio, agonist, 18 h; stronger effect = higher value; percent of dexamethasone control, DMSO zero. The gist of the method: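 Cells were plated and rested 3-5 h at 37 C, compounds were added in titration and incubated 18 h, then CCF4 substrate was loaded for 2 h at RT before reading blue/green fluorescence. EC50 came from Hill-equation fitting.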

Test [15] is described as follows: qHTS assay for small molecule antagonists of peroxisome proliferator-activated receptor delta signaling (AID 588535; active means well fitted inhibition curve with a large enough effect in the signal ratio, with a control signal flat, not every such curve was filed as active; the % refers to the signal ratio;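 on max response: cells co-treated with a PPAR-delta agonist as stimulator during compound exposure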). The note with it: HEK293T PPARd-UAS-bla, beta-lactamase FRET ratio, 18 h; 460 nm channel. A digest of the protocol:
(§2)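 Cells were seeded at 4000 per well in assay medium containing 2% charcoal/dextran FBS and held 5 hrs at 37 C. Compounds were then added for 18 hrs. CCF4 substrate was applied for 2 hrs at room temperature before fluorescence reading.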

Test [16] concerns the target Peroxisome proliferator-activated receptor delta (Homo sapiens) (UniProt Q03181). The test is described as above. The gist of the method:
as §2

The structures appear in SMILES notation. Several values for one entry are separate records, joined by “and”; a condition that tells them apart may be missing. Equal entries are not always repeated. Inconclusive results are not listed. Activity calls are given as the source filed them. Unless noted, the call rests on the fitted dose curve; in most records, active means well fitted curve in the direction sought with a large enough effect; inconclusive means small, poorly fitted or top-dose-only effect, or another doubt; inactive means no such curve, though single readings can be large; an effect the other way counts as inactive or inconclusive.

Glucocorticoid receptor (Homo sapiens), sequence (P04150 whole entry, looked up): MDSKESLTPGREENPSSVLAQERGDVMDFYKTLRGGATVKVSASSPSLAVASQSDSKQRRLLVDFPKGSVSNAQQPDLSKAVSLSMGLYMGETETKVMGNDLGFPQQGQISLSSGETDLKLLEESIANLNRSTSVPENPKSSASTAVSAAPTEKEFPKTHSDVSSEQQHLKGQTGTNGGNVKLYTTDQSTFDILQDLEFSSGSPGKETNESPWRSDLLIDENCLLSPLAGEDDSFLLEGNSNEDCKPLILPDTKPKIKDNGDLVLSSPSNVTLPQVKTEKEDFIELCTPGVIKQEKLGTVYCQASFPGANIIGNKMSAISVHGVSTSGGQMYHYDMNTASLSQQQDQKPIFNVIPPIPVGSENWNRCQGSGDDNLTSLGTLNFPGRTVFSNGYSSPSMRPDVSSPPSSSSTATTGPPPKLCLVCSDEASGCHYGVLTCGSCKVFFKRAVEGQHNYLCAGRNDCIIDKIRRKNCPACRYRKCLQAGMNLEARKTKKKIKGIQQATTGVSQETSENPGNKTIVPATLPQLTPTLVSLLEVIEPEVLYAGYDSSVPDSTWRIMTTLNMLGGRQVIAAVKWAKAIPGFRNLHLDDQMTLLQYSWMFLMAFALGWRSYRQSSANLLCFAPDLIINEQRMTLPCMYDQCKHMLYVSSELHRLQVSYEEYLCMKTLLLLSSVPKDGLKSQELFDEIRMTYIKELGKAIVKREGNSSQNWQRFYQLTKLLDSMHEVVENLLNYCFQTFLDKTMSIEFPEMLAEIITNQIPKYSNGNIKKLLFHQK
Peroxisome proliferator-activated receptor gamma (Homo sapiens), sequence (P37231 whole entry, looked up): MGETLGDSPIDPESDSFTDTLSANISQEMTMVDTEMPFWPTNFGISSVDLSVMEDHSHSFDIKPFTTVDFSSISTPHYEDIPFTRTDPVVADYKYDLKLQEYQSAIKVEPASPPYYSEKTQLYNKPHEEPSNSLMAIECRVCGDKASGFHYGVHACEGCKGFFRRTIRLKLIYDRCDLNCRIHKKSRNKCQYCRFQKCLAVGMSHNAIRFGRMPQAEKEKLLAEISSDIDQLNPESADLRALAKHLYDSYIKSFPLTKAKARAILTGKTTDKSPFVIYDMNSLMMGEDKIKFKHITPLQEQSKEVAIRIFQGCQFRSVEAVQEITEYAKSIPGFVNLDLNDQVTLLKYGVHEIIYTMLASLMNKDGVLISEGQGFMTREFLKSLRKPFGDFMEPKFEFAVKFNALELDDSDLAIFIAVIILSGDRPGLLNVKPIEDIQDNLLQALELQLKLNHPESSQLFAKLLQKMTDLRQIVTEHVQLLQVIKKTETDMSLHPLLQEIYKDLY
Estrogen receptor (Homo sapiens), sequence (P03372 whole entry, looked up): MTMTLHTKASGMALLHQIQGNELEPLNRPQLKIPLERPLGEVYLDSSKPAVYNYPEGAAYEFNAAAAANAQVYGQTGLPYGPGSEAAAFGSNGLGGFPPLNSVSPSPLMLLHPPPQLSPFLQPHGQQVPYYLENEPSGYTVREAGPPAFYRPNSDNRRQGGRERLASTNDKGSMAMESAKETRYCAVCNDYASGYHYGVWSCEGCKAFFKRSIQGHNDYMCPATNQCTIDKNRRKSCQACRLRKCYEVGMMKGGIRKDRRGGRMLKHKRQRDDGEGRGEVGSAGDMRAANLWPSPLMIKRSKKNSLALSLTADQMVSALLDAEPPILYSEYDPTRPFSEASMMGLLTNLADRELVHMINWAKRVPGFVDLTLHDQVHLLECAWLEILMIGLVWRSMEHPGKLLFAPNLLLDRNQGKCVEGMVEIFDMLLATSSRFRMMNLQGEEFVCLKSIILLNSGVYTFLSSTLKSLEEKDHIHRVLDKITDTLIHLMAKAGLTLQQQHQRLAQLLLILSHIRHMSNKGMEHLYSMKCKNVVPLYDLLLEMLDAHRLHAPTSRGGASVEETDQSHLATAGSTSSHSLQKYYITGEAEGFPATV
3',5'-cyclic-AMP phosphodiesterase 4B (Homo sapiens), sequence (Q07343 whole entry, looked up): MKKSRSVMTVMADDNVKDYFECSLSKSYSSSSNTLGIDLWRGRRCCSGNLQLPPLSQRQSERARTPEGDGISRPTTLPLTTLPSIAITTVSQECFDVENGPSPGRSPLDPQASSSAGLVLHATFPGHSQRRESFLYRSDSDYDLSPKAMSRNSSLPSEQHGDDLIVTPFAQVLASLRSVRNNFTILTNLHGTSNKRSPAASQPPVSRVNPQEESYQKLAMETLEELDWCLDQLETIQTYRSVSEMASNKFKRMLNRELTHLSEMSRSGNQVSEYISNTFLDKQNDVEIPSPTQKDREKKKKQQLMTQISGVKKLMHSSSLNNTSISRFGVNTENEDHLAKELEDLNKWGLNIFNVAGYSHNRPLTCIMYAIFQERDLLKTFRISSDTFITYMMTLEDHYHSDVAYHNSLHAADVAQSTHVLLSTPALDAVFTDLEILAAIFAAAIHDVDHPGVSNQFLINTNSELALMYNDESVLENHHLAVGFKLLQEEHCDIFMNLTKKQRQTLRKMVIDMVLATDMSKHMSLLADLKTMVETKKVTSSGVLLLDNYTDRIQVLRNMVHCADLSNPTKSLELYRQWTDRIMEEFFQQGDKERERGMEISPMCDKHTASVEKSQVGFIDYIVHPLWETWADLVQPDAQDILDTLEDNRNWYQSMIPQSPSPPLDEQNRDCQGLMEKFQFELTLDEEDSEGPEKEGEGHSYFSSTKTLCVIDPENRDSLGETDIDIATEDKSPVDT
Cytochrome P450 1A2 (Homo sapiens), sequence (P05177 whole entry, looked up): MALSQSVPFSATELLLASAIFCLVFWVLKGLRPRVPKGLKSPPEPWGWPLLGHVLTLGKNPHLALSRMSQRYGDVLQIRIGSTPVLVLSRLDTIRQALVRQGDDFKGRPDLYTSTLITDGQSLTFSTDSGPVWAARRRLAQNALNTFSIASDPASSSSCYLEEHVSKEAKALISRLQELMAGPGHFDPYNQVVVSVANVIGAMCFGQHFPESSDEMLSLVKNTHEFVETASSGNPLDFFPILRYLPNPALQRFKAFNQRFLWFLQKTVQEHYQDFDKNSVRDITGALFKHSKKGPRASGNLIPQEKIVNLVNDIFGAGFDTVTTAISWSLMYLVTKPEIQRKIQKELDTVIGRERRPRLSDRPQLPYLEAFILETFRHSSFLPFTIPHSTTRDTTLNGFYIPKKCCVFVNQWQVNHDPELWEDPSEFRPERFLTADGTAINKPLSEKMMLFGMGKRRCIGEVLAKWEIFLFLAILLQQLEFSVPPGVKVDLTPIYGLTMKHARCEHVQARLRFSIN
DNA dC->dU-editing enzyme APOBEC-3G (Homo sapiens), sequence (Q9HC16 whole entry, looked up): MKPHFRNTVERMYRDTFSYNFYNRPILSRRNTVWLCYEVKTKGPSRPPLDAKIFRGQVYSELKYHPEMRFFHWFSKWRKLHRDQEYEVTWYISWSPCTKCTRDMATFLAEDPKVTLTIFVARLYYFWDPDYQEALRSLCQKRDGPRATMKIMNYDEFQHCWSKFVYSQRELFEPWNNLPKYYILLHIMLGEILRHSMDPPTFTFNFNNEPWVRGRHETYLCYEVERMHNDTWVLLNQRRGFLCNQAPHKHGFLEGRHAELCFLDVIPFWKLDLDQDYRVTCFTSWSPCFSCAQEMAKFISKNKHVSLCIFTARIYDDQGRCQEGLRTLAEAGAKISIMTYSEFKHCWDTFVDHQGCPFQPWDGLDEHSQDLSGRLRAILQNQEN
Cytochrome P450 3A4 (Homo sapiens), sequence (P08684 whole entry, looked up): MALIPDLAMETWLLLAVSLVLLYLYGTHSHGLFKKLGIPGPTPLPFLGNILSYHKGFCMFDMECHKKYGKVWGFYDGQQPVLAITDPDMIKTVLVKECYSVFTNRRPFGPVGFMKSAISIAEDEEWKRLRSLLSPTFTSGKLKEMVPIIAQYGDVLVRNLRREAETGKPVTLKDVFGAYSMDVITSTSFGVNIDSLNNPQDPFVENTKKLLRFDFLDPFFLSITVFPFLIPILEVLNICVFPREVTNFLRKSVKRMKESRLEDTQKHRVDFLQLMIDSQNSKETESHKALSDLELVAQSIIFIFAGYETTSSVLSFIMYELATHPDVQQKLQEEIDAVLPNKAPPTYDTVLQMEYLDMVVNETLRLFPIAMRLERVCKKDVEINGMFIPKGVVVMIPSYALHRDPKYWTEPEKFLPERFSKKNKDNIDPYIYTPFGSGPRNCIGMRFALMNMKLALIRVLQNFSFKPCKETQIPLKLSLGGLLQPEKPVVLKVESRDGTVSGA
Peroxisome proliferator-activated receptor delta (Homo sapiens), sequence (Q03181 whole entry, looked up): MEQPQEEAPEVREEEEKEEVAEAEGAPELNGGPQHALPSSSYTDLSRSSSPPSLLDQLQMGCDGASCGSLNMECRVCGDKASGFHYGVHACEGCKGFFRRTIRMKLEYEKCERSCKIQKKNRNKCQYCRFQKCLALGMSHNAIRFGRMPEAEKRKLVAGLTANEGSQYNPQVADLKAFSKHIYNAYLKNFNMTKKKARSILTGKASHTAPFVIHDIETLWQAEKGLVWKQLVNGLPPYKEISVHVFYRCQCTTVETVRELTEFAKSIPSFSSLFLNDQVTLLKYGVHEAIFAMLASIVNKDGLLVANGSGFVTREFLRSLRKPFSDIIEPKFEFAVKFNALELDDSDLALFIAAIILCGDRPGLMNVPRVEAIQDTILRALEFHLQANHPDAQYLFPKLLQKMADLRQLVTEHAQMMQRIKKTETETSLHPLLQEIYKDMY

`C[N+](C)(C)CC(=O)[O-]`: the Potency result (in [1]; in the test with CP266; in the test with CP297; in the test on PC15; in the test with PC49) was “inactive” in each case. In [2], the compound was called inactive.
With `Clc1ccc([C@@H]2C[C@H]3CC[C@@H]2N3)cn1`, the Potency entry in [3], in test [4], in test [5], in test [6] and in [7] was “inactive” in each case.
`CCCCNC(C)(C)[P+](=O)O`: in [8], the result was inactive.
For `O=Cc1ccccc1`, the Potency result in test [9] and in test [10] was “inactive” throughout.
In the case of `COC(=O)c1ccccc1C(=O)OC`, the compound was classed as inactive in test [11] and in test [13]. In [12], the Potency result is “inactive”.
As for `CCOc1cc(C=O)ccc1O`, in [14], the activation is 0.229% (inactive) and -4.79% (inactive). The max response in test [15] was -4.7%. For the same compound, the outcome in test [16] was inactive.
